Most compounds without a hit are left out; they make up all but 19% or so of the library.
KB-3-1 tox: qHTS assay for MDR1-selective chemotherapeutics: Primary screen using the parental adenocarcinoma cell KB-3-1. KB-3-1 viability, CellTiter-Glo ATP luminescence, 72 h. Potency, µM (doses to about 46.1 µM), most hits filed as cytotoxic. 1.4% of 400,000 active. AID 1347075, 2019; further: nearly all actives have a fitted effect of over 60% in size
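Parental KB-3-1 adenocarcinoma cells in phenol-red-free DMEM with 10% FBS were pin-treated with compounds at several concentrations, incubated 72 h at 37 °C, and viability read by CellTiter-Glo luminescence; concentration-effect curves were fitted after normalization.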
HT1080 IDH1KD tx: qHTS for induction of synthetic lethality in tumor cells producing 2HG: qHTS for the HT-1080-IDH1KD cell line | AID 686971, 2013 | Potency, µM (titrated, usually from 46.1 µM), actives largely listed as cytotoxic | 2% of 360,000 active | HT-1080 IDH1 knockdown viability, ATP luminescence, 48 h
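CellTiter-Glo luminescence after 48 h compound exposure at 37 degrees C of IDH1-knockdown HT-1080 cells in 5% FBS RPMI. %Activity scaled between DMSO wells and cell-free media wells, with curves fitted and assigned curve classes.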
TDP1 cell CPT: qHTS for Inhibitors of human tyrosyl-DNA phosphodiesterase 1 (TDP1): qHTS in cells in presence of CPT; chicken DT40 Tdp1-/-;hTDP1 cells + 20 nM CPT, ATP luminescence, 48 h; Potency, µM (highest dose often 46.2 µM), hits mostly inhibitors; 12% of 420,000 active; AID 686979, 2013; further: nearly all actives have a fitted effect of over 55% in size
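Chicken DT40 Tdp1-/- cells complemented with human TDP1, 400 cells/well, exposed to compounds plus 20 nM camptothecin for at least 48 h at 37 C; viability read as ATP content by CellTiter-Glo luminescence.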
HT1080NT lethal: qHTS for induction of synthetic lethality in tumor cells producing 2HG: qHTS for the HT-1080-NT fibrosarcoma cell line. HT-1080-NT fibrosarcoma viability, CellTiter-Glo ATP luminescence, 48 h. Potency, µM (titrated, usually from 46.1 µM), usual class: cytotoxic. 1.6% of 360,000 active. AID 686970, 2013;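 further: NT is the 2HG producing partner of a matched IDH1 knockdown line; nearly all actives have a fitted effect of over 55% in size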
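HT-1080-NT fibrosarcoma cells (2HG-overproducing), 750 cells/well in RPMI with 5% FBS, dosed after 2 h and incubated 48 h at 37C. CellTiter-Glo luminescence normalized to DMSO and no-cell wells; concentration-response curves fitted and classed.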
KB-V1 cytotox: qHTS assay for MDR1-selective chemotherapeutics: Primary screen using the drug-selected MDR subline cells KB-V1; KB-V1 MDR cells viability, CellTiter-Glo, 72 h; Potency, µM (doses to about 46.1 µM), most hits filed as cytotoxic; 3.4% of 400,000 active; further: nearly all actives have a fitted effect of over 60% in size
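KB-V1 cells (P-gp-expressing MDR subline of KB-3-1) in phenol-red-free DMEM with 10% FBS were exposed to library compounds over a concentration series for 72 h at 37 degrees C. Viability read by CellTiter-Glo luminescence; concentration-effect curves fitted after normalization.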
TDP1 cell noCPT: qHTS for Inhibitors of human tyrosyl-DNA phosphodiesterase 1 (TDP1): qHTS in cells in absence of CPT; DT40 Tdp1-/- hTDP1 cells, no CPT, ATP luminescence, 48 h; Potency, µM (highest dose often 46.2 µM), actives largely listed as inhibitors; 15% of 420,000 active; AID 686978, 2013; further: nearly all actives have a fitted effect of over 55% in size
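Chicken DT40 Tdp1-/- cells complemented with human TDP1, screened without camptothecin (DMSO vehicle only), 400 cells/well. Compounds pin-transferred, cells incubated at 37 °C for at least 48 hr. Growth read as ATP-dependent luminescence (CellTiter-Glo, 30 min at RT).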
Hits are given with their value; n = inactive; u = inconclusive; x = not tested or not shown; [ ] = another dose, or the depositor's remark. The call rests on the fitted dose curve; in most records, active means well fitted curve in the direction sought with a large enough effect; inconclusive means small, poorly fitted or top-dose-only effect, or another doubt; inactive means no such curve, though single readings can be large; an effect the other way counts as inactive or inconclusive.

SMILES | KB-3-1 tox | HT1080 IDH1KD tx | TDP1 cell CPT | HT1080NT lethal | KB-V1 cytotox | TDP1 cell noCPT
Cc1cccc(C(C)n2nnc3ccccc32)c1O (centres undefined) | n | n | 23.1µM | n | n | u
Cc1ccc(CNC(=O)C2c3ccccc3C(=O)N(C)C2c2c[nH]c3ccccc23)o1 (centres undefined) | n | n | 21µM | n | u | 15µM
C=C(C)Cn1c(NCCC)nc2c1c(=O)n(C)c(=O)n2C | n | n | u | n | n | u
CC(=O)c1cccc(NC(=O)Cn2c(C)c3cnn(-c4ccccc4)c(=O)c3c2C)c1 | n | x | 20.6µM | x | n | n
COc1ccc(C(C)=O)cc1CSc1nc(NCCc2ccccc2)c2ccccc2n1 | x | x | 18.4µM | x | x | 10.3µM
CCOc1ccc2nc(N3CCCC(C(=O)NC4CCCC4)C3)sc2c1 (centres undefined) | u | n | u | u | u | 21µM
CCOc1ccc(NC(=O)CN(C)C(=O)c2ccc(N3CCCCCC3)c([N+](=O)[O-])c2)cc1OCC | n | n | u | n | u | 23µM
O=C(NCc1ccc(Cl)cc1)C(=O)NCC(c1ccco1)S(=O)(=O)c1cccs1 (centres undefined) | n | x | u | x | n | u
Cc1ccc(-n2nnnc2SCC(=O)Nc2ccc(N3CCN(C)CC3)cc2)c(C)c1 | n | n | u | n | n | 18µM
Fc1ccc(CNCc2ccco2)cc1 | n | n | n | n | u | n
CN1CCN(c2ncc3nc(-c4ccc(Cl)cc4)c(=O)n(C)c3n2)CC1 | x | x | 20.6µM | x | x | u
CC12c3ccccc3C(c3ccccc31)C1C(=O)N(c3cccnc3)C(=O)C12 (centres undefined) | n | n | u | n | 15µM | 15µM
Cc1ncc2c(c1CNC(=O)c1ccc3c(c1)OCO3)CCN(C(=O)c1scc3c1CCCC3)C2 | x | x | n[9.04 µM] | x | x | n
COc1cccc(N2CCN(Cc3cccnc3)CC2)c1 | n | n | n | n[9.24 µM] | n | n
Cc1nc2nc(NCc3ccc(Cl)cc3)[nH]n2c(=O)c1Cc1ccccc1 | n | x | n | x | n | n
Cc1cc(C)c(C)c(S(=O)(=O)N2CCN(C(=O)c3ccncc3)CC2)c1C | u | n | u | n | n | n
CCN1CCN(c2nc(-c3cccnc3)nc3ccccc23)CC1 | n | n | n | n | n | n
ClCc1nc2ccccc2c2ccccc12 | u | 18µM | 4.1µM | 5.8µM | u | 2.6µM
OC(c1cccc(Cl)c1)c1nc(/C=C/c2ccccc2)cs1 (centres undefined) | n | u | u | n | n | u
COc1ccc(S(=O)(=O)N2CCOCC2)cc1NC(=O)Cc1cccs1 | u | n | n | n | n | n
O=[N+]([O-])c1ccc(C2=NN(CCO)C(=Nc3ccc(OC(F)(F)F)cc3)SC2)cc1 | n | 14.6µM | 18.4µM | u | n | 20.6µM
Cn1cccc1CN1CCC[C@]2(N[C@H](c3ccccc3)[C@@H]3C(=O)N(Cc4ccccc4)C(=O)[C@@H]32)C1=O | n | n | u | n | n | u
Cc1ccc(O)c(NC(=O)c2cc(-c3cccs3)on2)c1 | n | n | n | u | n | n
Cc1ccc(CSc2nc3cccnc3n2Cc2ccc(C(=O)NCc3cccs3)cc2)cc1 | x | x | n | x | x | n
Cc1ccc(C(=O)Nc2cccc(S(=O)(=O)N3CCCCC3)c2)cc1S(=O)(=O)N1CCOCC1 | n | n | u | n | n | u
SMILES | KB-3-1 tox | HT1080 IDH1KD tx | TDP1 cell CPT | HT1080NT lethal | KB-V1 cytotox | TDP1 cell noCPT
Cc1ccc(OC(C)C(=O)N2CCCc3ccccc32)cc1 (centres undefined) | n | n | u | n[9.24 µM] | n | 25.9µM
COc1ccc(-c2cc(C(=O)Nc3ccc(C(N)=O)cc3)c3ccccc3n2)cc1 | n | u | 8.2µM | u | u | 6.5µM
Cc1ccc(S(=O)(=O)N2CCOC23CCN(C(=O)c2cc(Cl)ccc2Cl)CC3)cc1 | u | n | u | n | n | u
Cc1ccc(OCC(=O)Nc2cc(S(=O)(=O)N3CCCCC3)ccc2N2CCN(C)CC2)c(C)c1 | n | n | 15µM | n | n | 9.2µM
N#C/C(=C/C1=C(N2CCOCC2)C(=C/c2ccc(Cl)cc2Cl)/CC1)C(=O)Nc1ccccc1F | n | n | u | n | n | 10µM
CC1(C)C(=O)OC(c2cc(Br)ccc2O)C(C)(C)C1=O (centres undefined) | n | n | u | u | u | 20.6µM
COC(=O)[C@@]1(Cc2ccc(OC)cc2)[C@@H]2C(=CC(=O)[C@H]2CC(=O)C(=O)N(C)C)CN1C(=O)c1ccccc1 | 16.4µM | u | n | u | u | 16.4µM
O=c1ccc(S(=O)(=O)N2CCCC2)cn1Cc1nc(-c2ccc(F)cc2)no1 | n | n | u | n | u | u
Cc1cccc(OCC(=O)Nc2ccc(N3CCN(C(=O)c4ccco4)CC3)cc2)c1 | u | u | 18µM | u | u | 21µM
O=c1c2c3c(sc2nc2n1CCCC2)CCC3 | n | n | n | n | n | n
O=C(O)c1nc2nc(Cl)c(Cl)nc2[nH]1 | u | n | n | n | n | n
Cc1cc2nc(-c3ccc(F)cc3)c(CC(C)(C)C)n2c(C)c1Br | n | u | 26µM | u | n | 21µM
Cc1ccc(S(=O)(=O)N2CCN(C(=O)c3cccc(-n4cccc4)c3)CC2)cc1 | n | n | 16.4µM | n | u | u
O=C(C[n+]1cccc(Br)c1)c1ccc2c(c1)CCCC2 | u | x | u | x | n | u
O=S(=O)(NC1CC1)c1ccc(S(=O)(=O)N2CCCC3(CCCCC3)C2)cc1 | n | n | 13µM | n | n | u
Cc1ccc(Cn2c(=O)n(-c3cc(C)cc(C)c3)c(=O)c3oc4ccccc4c32)cc1 | x | x | u | x | x | 23µM
Cc1cc(C(=O)C(=O)Nc2nnc(C(C)C)s2)c(C)n1-c1ccccc1 | n | x | u | x | n | n
O=C(Nc1ccccc1Cl)C1(c2ccccc2)CC1(Cl)Cl (centres undefined) | n | n | n | n | n | 11.6µM
COc1ccc(C(=O)/C=C/N(C)C)cc1OC | n | u | u | n | u | u
O=C(NC1CCCC1)C(c1ccccc1)n1c(-c2ccc3c(c2)CCO3)nc2ccccc21 (centres undefined) | n | u | u | u | n | u
O=C1CCN(Cc2cccc(C(F)(F)F)c2)CCN1Cc1ccccn1 | x | x | n[9.04 µM] | x | x | n

Screens from PubChem.
